The structures appear in SMILES notation. Active and inactive are the calls of the source.

Assay [1] is described as follows: small molecules captured by biotinylated probe aFSTL3 – biochemical, small-molecule microarray, fluorescence 635/667, stem cell growth factor project, primary screen (AID 1064).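 Also: measures binding of the biotinylated anti-FSTL3 antibody to printed compounds.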 To be noted: higher = more signal.
The nature of assay [2]: binders from COS7 lysate, DM2A8 probe, primary screen, torsin A project, cell lysate, small-molecule microarray, fluorescence 635/667 (AID 1065). To be noted: higher = more signal, COS7 lysate expressing mutant human TOR1A.
Assay [3] is described as follows: small molecules captured by biotinylated probe aFGF2 – biochemical, small-molecule microarray, fluorescence 635/667, stem cell growth factor project, primary screen (AID 1067).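 Also: measures binding of biotinylated aFGF2 protein to printed compounds on slides; z-score merges feature fluorescence and signal-to-noise across triplicate slides.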 To be noted: higher = more signal.
Assay [4] is described as follows: small molecules captured by biotinylated probe aFGF10 – biochemical, small-molecule microarray, fluorescence 635/667, stem cell growth factor project, primary screen (AID 1071).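 Also: score merges 667 nm spot intensity and signal to noise from triplicate slides.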 Conditions: higher = more signal.
Assay [5] concerns the target Neurogenic locus notch homolog protein 2 (Homo sapiens) (UniProt Q04721). The assay is described as follows: small molecules binding Notch2 protein – biochemical, small-molecule microarray, 635 nm fluorescence, stem cell growth factors, primary screen (AID 1073). Conditions: higher = more signal.
The target of assay [6] is Pro-neuregulin-1, membrane-bound isoform (Homo sapiens) (UniProt Q02297). The assay is described as follows: small molecules binding neuregulin-1 protein – biochemical, small-molecule microarray, fluorescence 635/667, psychiatric disease protein project, primary screen (AID 1075).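 Also: score combines 667 nm spot fluorescence with signal to noise.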 To be noted: NRG1 binding, 635 nm fluorescence, higher = more signal.
Pro-neuregulin-1, membrane-bound isoform (Homo sapiens), sequence (Q02297 whole entry, looked up, the tested form may be a part, canonical isoform): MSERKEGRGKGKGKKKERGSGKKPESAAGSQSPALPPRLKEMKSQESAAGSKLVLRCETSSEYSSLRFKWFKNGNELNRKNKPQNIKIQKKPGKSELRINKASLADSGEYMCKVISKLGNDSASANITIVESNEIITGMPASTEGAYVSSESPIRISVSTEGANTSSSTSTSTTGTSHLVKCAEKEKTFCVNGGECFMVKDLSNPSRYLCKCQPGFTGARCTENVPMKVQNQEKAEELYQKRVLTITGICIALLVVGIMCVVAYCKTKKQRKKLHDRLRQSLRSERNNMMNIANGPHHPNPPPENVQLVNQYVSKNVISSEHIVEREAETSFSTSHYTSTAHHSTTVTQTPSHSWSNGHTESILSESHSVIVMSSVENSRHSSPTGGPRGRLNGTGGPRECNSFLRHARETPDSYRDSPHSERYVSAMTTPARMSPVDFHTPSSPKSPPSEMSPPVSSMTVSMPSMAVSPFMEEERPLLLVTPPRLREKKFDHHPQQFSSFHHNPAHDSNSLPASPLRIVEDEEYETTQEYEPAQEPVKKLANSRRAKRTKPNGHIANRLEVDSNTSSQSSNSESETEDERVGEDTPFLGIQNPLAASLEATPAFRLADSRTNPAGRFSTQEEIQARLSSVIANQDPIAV
Assay [7] has as its system Neuregulin-1 EGF-like domain. The assay is described as follows: small molecules binding NRG1 EGF domain – biochemical, small-molecule microarray, 635 nm fluorescence, primary screen (AID 1081).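 Also: binding of the protein to compounds printed on small-molecule microarray slides.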 To be noted: higher = more signal.
A short description of assay [8]: FRG1 expression reporter modulators in myotubes – cell-based, C2C12 myotubes, firefly/Renilla luciferase, luminescence, FRG1 inhibition for FSHD, primary screen (AID 1084). Conditions: FRG1 promoter luciferase, higher = more signal, called active from +8 up or from −8 down.
Assay [9] in a line: small molecules captured by biotinylated probe aFST – biochemical, small-molecule microarray, fluorescence 635/667, stem cell growth factor project, primary screen (AID 1086).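 Also: score merges 667 nm fluorescence with signal-to-noise of each printed compound spot.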 To be noted: higher = more signal.
Assay [10] is described as follows: binders of probe aHhip on microarray, primary screen, stem cell growth factor project, biochemical, small-molecule microarray, fluorescence 635/667 (AID 1087).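 Also: score merges spot fluorescence at 667nm with spot signal to noise ratio.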 To be noted: higher = more signal.
In assay [11] the test system is PRMT1 (protein arginine N-methyltransferase 1). As to the kind of experiment: small molecules binding arginine methyltransferase PRMT1 – biochemical, small-molecule microarray, 635 nm fluorescence, primary screen (AID 1088).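 Also: binding of Prmt1 protein to compounds spotted on small-molecule microarray slides.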 To be noted: higher = more signal.
Assay [12] is described as follows: growth effects on S. cerevisiae YJM789 – YJM789 clinical isolate, OD600, 24 h, basal, primary screen (AID 1089).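 Also: growth of clinical yeast isolate S. cerevisiae YJM 789 seeded 1000 cells per well; test concentration not given here.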 Conditions: higher = more signal, called active from +8 up or from −8 down.
Assay [13] in a line: S. pombe growth modifiers, basal conditions – strain 972, OD600, 24 h, no modulator, primary screen (AID 1090).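 Also: basal condition with compound alone and no growth modifier present; test concentration not given here.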 Conditions: S. pombe 972 growth, higher = more signal, called active from +8 up or from −8 down.
A short description of assay [14]: budding yeast growth modifiers under rapamycin – strain BY4716, OD600, 96 h, primary screen (AID 1091). Also: test concentration not given here. Conditions: S. cerevisiae BY4716 + rapamycin, higher = more signal, called active from +8 up or from −8 down.
The target of assay [15] is Torsin-1A-interacting protein 2 (Homo sapiens) (UniProt Q8NFQ8). The assay is described as follows: small molecules binding lysate-expressed LULL1 – cell lysate, human LULL1 lysate, 635/667 nm fluorescence, primary screen (AID 1092).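 Also: probe is lysate of COS7 cells overexpressing human LULL1; score merges per-feature 667 nm fluorescence with signal-to-noise.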 Conditions: small-molecule microarray, hLULL1 lysate binding, 635 nm fluorescence; higher = more signal.
Torsin-1A-interacting protein 2 (Homo sapiens), sequence (Q8NFQ8 whole entry, looked up): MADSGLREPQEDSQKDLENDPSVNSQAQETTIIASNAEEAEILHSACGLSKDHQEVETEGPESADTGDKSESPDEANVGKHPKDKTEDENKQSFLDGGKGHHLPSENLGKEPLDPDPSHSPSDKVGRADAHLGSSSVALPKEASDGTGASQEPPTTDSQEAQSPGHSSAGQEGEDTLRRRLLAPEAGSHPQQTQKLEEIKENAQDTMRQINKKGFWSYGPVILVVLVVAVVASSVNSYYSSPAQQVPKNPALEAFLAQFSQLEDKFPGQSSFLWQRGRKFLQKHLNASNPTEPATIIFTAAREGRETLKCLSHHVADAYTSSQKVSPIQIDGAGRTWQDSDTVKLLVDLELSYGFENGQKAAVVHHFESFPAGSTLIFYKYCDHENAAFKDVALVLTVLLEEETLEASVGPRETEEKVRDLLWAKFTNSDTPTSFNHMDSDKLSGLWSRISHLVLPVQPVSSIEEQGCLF
The nature of assay [16]: optical density change of DRC41 E. coli – strain DRC41, OD650, 24 h, E. coli filamentation project, primary screen (AID 1093).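 Also: MC1000 strain lacking acrAB efflux and sulA so SOS filamentation is blocked; test concentration not given here.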 To be noted: E. coli DRC41 growth, higher = more signal, called active from +8 up or from −8 down.
Assay [17] can be described thus: probe aLefty2 binding to arrayed compounds – biochemical, biotinylated probe, 635/667 nm fluorescence, primary screen (AID 1094).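 Also: score merges spot fluorescence near 667 nm with spot signal-to-noise ratio.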 Conditions: small-molecule microarray, higher = more signal.
In assay [18] the test system is Noggin (protein binding on small-molecule microarray). As to the kind of experiment: small molecules binding Noggin protein – biochemical, 635/667 nm fluorescence, primary screen (AID 1095).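 Also: score merges 667 nm feature fluorescence with signal to noise over triplicate slides.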 Conditions: 635 nm fluorescence, higher = more signal.
The target of assay [19] is Neurogenic locus notch homolog protein 3 (Homo sapiens) (UniProt Q9UM47). As to the kind of experiment: small molecules binding NOTCH3 protein – biochemical, 635/667 nm fluorescence, primary screen (AID 1096). To be noted: small-molecule microarray, 635 nm fluorescence, higher = more signal.
Assay [20] in a line: probe aEGFR binding to arrayed compounds – biochemical, biotinylated probe, 635/667 nm fluorescence, primary screen (AID 1097).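 Also: probe is a biotinylated anti-EGFR antibody binding compounds printed on slides; score combines fluorescence near 667 nm and signal to noise of each spot.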 Conditions: small-molecule microarray, higher = more signal.

Neurogenic locus notch homolog protein 2 (Homo sapiens), sequence (Q04721 whole entry, looked up, canonical isoform): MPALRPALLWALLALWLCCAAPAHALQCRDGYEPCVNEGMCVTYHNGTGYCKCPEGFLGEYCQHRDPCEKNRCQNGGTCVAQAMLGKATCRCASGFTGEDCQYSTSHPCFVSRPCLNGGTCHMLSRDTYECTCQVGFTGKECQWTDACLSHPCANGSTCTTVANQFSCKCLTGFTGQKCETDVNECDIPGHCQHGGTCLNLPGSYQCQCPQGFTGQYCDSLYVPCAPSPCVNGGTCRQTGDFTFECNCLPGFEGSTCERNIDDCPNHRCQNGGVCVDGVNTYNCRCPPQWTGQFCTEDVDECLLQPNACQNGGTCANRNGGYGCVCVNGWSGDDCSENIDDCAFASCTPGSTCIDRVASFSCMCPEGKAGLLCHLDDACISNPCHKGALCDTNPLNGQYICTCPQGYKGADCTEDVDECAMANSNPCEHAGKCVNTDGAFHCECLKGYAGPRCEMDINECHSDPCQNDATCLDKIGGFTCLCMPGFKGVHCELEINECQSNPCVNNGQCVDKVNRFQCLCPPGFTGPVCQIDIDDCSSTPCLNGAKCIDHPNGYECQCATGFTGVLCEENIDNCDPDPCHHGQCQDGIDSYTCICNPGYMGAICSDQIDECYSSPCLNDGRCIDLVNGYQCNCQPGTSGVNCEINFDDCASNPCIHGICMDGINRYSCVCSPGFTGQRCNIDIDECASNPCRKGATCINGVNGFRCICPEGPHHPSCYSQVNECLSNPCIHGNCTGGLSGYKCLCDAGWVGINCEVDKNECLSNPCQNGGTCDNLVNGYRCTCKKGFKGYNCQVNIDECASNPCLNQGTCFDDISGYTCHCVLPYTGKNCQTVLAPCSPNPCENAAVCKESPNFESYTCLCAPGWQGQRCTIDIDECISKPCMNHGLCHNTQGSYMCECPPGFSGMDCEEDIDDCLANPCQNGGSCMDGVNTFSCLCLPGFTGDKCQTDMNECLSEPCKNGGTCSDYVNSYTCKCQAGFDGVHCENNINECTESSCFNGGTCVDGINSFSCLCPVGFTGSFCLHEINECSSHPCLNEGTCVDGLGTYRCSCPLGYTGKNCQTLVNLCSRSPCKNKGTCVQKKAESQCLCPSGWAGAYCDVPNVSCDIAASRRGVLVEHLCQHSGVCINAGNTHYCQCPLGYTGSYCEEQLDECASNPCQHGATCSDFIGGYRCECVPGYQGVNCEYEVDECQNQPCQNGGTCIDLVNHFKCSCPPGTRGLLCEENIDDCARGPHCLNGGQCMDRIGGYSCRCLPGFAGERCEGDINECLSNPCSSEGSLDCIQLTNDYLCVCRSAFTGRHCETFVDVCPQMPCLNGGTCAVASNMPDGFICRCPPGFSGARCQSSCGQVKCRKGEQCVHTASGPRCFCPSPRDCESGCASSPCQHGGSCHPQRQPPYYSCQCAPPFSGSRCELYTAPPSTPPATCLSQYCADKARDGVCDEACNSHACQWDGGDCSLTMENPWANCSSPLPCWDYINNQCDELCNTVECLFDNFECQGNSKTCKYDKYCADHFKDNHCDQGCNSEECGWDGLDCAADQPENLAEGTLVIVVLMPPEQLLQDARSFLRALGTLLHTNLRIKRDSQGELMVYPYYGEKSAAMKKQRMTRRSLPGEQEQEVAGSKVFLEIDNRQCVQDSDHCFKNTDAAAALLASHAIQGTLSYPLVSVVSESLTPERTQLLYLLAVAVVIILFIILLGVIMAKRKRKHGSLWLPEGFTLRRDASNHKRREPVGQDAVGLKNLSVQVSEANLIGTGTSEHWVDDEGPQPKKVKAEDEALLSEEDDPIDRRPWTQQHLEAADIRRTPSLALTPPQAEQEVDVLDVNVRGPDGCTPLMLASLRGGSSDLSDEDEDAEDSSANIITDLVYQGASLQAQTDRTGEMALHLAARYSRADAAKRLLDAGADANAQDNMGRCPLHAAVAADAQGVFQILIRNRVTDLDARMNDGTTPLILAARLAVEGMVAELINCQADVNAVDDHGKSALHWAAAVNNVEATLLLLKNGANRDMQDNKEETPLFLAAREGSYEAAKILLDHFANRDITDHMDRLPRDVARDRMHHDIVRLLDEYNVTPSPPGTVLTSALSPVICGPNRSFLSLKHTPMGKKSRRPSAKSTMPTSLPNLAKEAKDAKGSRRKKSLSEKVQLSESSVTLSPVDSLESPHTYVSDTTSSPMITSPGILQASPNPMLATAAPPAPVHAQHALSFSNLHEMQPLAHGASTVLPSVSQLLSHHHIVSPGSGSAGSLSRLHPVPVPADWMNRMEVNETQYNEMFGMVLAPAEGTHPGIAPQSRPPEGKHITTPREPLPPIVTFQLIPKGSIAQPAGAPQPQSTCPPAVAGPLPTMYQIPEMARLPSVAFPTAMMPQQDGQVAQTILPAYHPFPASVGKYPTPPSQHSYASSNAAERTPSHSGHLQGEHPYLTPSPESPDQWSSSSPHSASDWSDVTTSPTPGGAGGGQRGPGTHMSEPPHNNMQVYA

Take `CCOC(=O)C[C@H]1[C@H](OC(=O)c2ccc(C(=O)c3ccccc3)cc2)[C@@H](NC(=O)Cc2ccc(OC)cc2)c2cc(OCCCO)ccc2N1C(=O)Cc1ccc(OC)cc1`: the composite z-score in [1] was determined as 0.0476; in [2] it was 0.346; in assay [3] it was 0.007; in assay [4], 0.35; in [5], 0.903; in [6] it was 0.752. For the same compound, the composite z-score in [7] is 0.668; in [9], 0.971; in assay [10] it was -0.132; in assay [11] it was 1.21; in [15], 1.66; in assay [17], 0.0673. The composite z-score is 0.22 in assay [18], 1.13 in assay [19] and -0.0131 in assay [20]. Moreover, the z-score was -1.22 (inactive) in assay [8]; -0.574 (inactive) in [12]; -1.42 (inactive) in assay [13]; -0.914 (inactive) in assay [14]; 1.78 (inactive) in [16].
As for `NCCCCCNC(=O)[C@H]1C[C@H]2C(=O)NCC(=O)N2[C@H]1c1ccc(O)cc1`, the composite z-score is -0.136 in assay [1]; 2.22 in assay [2]; -0.113 in [3]; 0.847 in assay [4]; 0.775 in [5]; 1.3 in assay [6]. In addition, the composite z-score was 1.22 in assay [7]; 0.106 in [9]; 0.154 in assay [10]; 1.55 in assay [11]; 2.16 in assay [15]; -0.0424 in assay [17]. For the same compound, the composite z-score in assay [18] came to 1.86; in assay [19], 0.906; in assay [20] it was 0.186. Besides, the z-score in assay [8] is 1.51 (inactive); in assay [12] it was 0.535 (inactive); in assay [13], -1.08 (inactive); in assay [14], 1.11 (inactive); in assay [16], 1.1 (inactive).
With `COc1ccc([Si](C)(C)[C@H]2[C@H](CC(=O)N(CCO)Cc3ccccc3)O[C@@]3(C(=O)N(Cc4ccc(N5CCOC5=O)cc4)c4ccccc43)[C@@H]2C)cc1`, the composite z-score in [1] is 0.0147; in assay [2] it was 0.285; in assay [3] it was -0.105; in assay [4], 0.202; in assay [5] it was 0.135; in assay [6] it was 0.869. The composite z-score was 1.01 in assay [7]; -0.158 in assay [9]; -0.0618 in assay [10]; 0.92 in assay [11]; 1.98 in assay [15]; -0.0595 in assay [17]. In addition, the composite z-score was 0.821 in assay [18], 0.361 in assay [19] and -0.146 in [20]. The z-score in assay [8] is -2.95 (inactive); in assay [12], 0.473 (inactive); in assay [13] it was 0.273 (inactive); in assay [14], 3.26 (inactive); in assay [16], 1.46 (inactive).
For the compound `COC(=O)C(CC#Cc1ccc2c(c1)[C@]1(C(=O)N2)[C@H](c2ccccc2OCCO)N2[C@H](c3ccccc3)[C@H](c3ccccc3)OC(=O)[C@H]2[C@@H]1C(=O)N1CCCCCCC1)C(=O)OC`, the composite z-score is 4 in assay [1]; 2.62 in assay [2]; 0.984 in assay [3]; 1.28 in [4]; 1.54 in [5]; 2.17 in assay [6]. The composite z-score in assay [7] was 0.982; in [9], 3.71; in assay [10], 2.52; in assay [11], 1.53; in assay [15], 4.89; in assay [17] it was 1.93. Further, the composite z-score was found to be 2.02 in [18], 1.09 in assay [19] and 1.44 in assay [20]. The z-score in assay [8] was 0.62 (inactive); in [12] it was 0.349 (inactive); in assay [13] it was 0.958 (inactive); in assay [14] it was 1.06 (inactive); in assay [16], 1.83 (inactive).
With `COc1ccc(CCNC(=O)[C@@]2(Sc3ccc(C)cc3)CC(=O)N(Cc3ccccc3)[C@@H]2c2ccc(CO)cc2I)cc1`, the composite z-score in assay [1] is -1.07; in assay [2], 0.461; in assay [3] it was -0.187; in [4] it was -0.111; in assay [5] it was -0.0768; in [6], 0.0114. In addition, the composite z-score in [7] is 0.388; in assay [9], -0.32; in assay [10], -0.616; in assay [11], 0.471; in assay [15], 1.87; in [17], -0.337. Also, the figures for the composite z-score in [18], in [19] and in assay [20] were -0.814, -0.915 and -0.119, respectively. Further, the z-score in assay [8] is -1.58 (inactive); in assay [12], 0.44 (inactive); in assay [13], -1.66 (inactive); in assay [14], 2.72 (inactive); in assay [16], 0.485 (inactive).

The values are drawn from PubChem BioAssay.
